Bioassay records deposited in PubChem by several laboratories.
GDH-TPI counter-1: GDH-TPI coupling enzyme inhibitors, primary screen, artefact control for M. tuberculosis FBA inhibitor project, biochemical, absorbance, full deck; GDH-TPI coupled enzyme counterscreen, NADH absorbance; AID 588335, 2011; 1.2% of 360,000 active; inhibition, % at 4.8 µM; in the data active = inhibition above about 30%;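 note: 0% = DMSO wells and 100% = wells lacking the enzyme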
Mtb FBA inh: Mtb FBA enzyme inhibitors, primary screen, biochemical, fluorescence, strain H37Rv; purified M. tuberculosis FBA, fluorescence read-out; AID 588726, 2011; Fructose-bisphosphate aldolase (Mycobacterium tuberculosis (strain ATCC 25618 / H37Rv)), …; 2.3% of 360,000 active; inhibition, % at 1 µM;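 note: 0% = vehicle and 100% = reference inhibitor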
Mtb bLac sens: beta-lactam sensitization of Mtb H37Rv, H37Rv | 0.27% of 330,000 active | AID 434955, 2010 | inhibition, % at 25 µM | M. tuberculosis H37Rv growth with meropenem, percent inhibition; call rule not given here;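 note: growth measured after seven days incubation then overnight dye step; 0% = bacteria only wells and 100% = bacteria with antibiotic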
Rv3671c protease: Rv3671c serine protease inhibitors, primary screen, biochemical, fluorescence polarization, M. tuberculosis H37Rv; inhibition, % at 5.96 µM; 0.048% of 320,000 active; AID 2606, 2010; in the data active = inhibition above about 38%;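 note: extracellular domain of Rv3671c used as enzyme; 0% = enzyme with DMSO and 100% = no enzyme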
UGM FP inh: M. tuberculosis UGM enzyme inhibitors, primary screen, biochemical, fluorescence polarization, single point; UDP-galactopyranose mutase (Mycobacterium tuberculosis (strain ATCC 25618 / H37Rv)), …; purified UGM, fluorescence polarization probe displacement; inhibition, % at 10 µM; 0.06% of 320,000 active; in the data active = inhibition above about 10%, passing the limit was not always enough
RecA splice inh: Mtb RecA intein splicing inhibitors, primary screen, biochemical, fluorescence, HTS; Protein RecA (Mycobacterium tuberculosis (strain ATCC 25618 / H37Rv)), P9WHJ3; cell-free RecA intein splicing; inhibition, % (no concentration beside the values); 0.75% of 290,000 active; AID 2221, 2009; in the data active = inhibition above about 30%;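 note: 0% = vehicle wells and 100% = reference inhibitor control wells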
Target sequence (P9WHJ3 whole entry, looked up, canonical isoform): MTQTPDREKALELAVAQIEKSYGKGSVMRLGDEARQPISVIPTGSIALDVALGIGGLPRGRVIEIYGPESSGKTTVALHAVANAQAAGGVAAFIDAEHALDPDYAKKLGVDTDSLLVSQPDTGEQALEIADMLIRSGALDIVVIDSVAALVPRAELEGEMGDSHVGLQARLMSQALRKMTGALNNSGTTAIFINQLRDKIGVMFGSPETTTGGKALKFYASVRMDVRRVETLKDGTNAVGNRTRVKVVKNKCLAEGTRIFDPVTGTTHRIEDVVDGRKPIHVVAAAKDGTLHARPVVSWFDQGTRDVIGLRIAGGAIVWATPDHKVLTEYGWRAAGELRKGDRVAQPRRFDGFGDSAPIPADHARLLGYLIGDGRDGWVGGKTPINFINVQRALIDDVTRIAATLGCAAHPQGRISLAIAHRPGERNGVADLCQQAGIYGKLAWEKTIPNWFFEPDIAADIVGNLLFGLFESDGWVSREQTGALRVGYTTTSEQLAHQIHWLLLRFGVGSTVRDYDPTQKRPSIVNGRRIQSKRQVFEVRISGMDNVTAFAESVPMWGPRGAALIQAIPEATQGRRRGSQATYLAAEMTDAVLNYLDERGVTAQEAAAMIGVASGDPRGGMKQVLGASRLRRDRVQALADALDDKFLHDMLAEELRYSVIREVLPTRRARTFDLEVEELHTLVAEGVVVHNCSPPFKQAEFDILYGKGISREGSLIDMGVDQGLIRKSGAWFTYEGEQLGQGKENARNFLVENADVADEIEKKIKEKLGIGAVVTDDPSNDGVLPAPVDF
Mtb FBA inh conf: M. tuberculosis aldolase blockers, biochemical, fluorescence, strain H37Rv, confirmation; shares compounds with Mtb FBA inh; purified M. tuberculosis FBA, fluorescence read-out; inhibition, % at 1 µM; 78% of 5,600 active;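 note: 0% = vehicle wells and 100% = reference inhibitor wells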
GDH-TPI counter-2: GDH-TPI coupling enzyme inhibitors, artefact control for M. tuberculosis FBA inhibitor project, biochemical, fluorescence, high throughput; shares compounds with Mtb FBA inh; GDH-TPI coupled enzyme counterscreen; inhibition, % at 1 µM; 81% of 5,600 active; AID 652141, 2013; in the data active = inhibition above about 10%
Starred values were filed as active, the others as inactive. Most compounds without a hit are left out; they make up all but 4% or so of the library. Cut-off read from the data, not from the text of the source, unless noted: active = inhibition above about 27%; inactive = the rest.

CCN1CCN(c2ccc(N3CCN(S(=O)(=O)c4cc([N+](=O)[O-])ccc4C)CC3)nn2)CC1 was read as GDH-TPI counter-1 7, Mtb FBA inh -2, Mtb bLac sens -1, Rv3671c protease 6, UGM FP inh 2 and RecA splice inh -2.
Screening Cc1cc(OC(C)C(=O)NCC(O)c2ccccc2)c2c3c(c(=O)oc2c1)CCC3 (stereo not given) returned GDH-TPI counter-1 13, Mtb FBA inh 77*, Mtb bLac sens 2, Rv3671c protease 8, UGM FP inh 0, RecA splice inh -3, Mtb FBA inh conf 32* and GDH-TPI counter-2 35*.
Cc1ccc(/C=C/c2nnc(-c3ccccc3)o2)cc1 was read as GDH-TPI counter-1 25, Mtb FBA inh 1, Mtb bLac sens 3, Rv3671c protease -2, UGM FP inh 0 and RecA splice inh 1.
Screening CCOc1ccccc1Oc1coc2cc(O)ccc2c1=O returned GDH-TPI counter-1 22, Mtb FBA inh 53*, Mtb bLac sens -2, Rv3671c protease -3, UGM FP inh 1, RecA splice inh 0, Mtb FBA inh conf 41* and GDH-TPI counter-2 26*.
For Cc1cc(=O)c2ccccc2[nH]1 the results were GDH-TPI counter-1 4, Mtb FBA inh 0, Mtb bLac sens -7, Rv3671c protease -3, UGM FP inh -1 and RecA splice inh -5.
For O=C(N/N=C/c1cccc([N+](=O)[O-])c1)c1cnccn1 the results were GDH-TPI counter-1 16, Mtb FBA inh 1, Mtb bLac sens -4, Rv3671c protease -15, UGM FP inh 0 and RecA splice inh 1.
Screening COc1cc(C(=O)N/C(=C\c2cn(C)c3ccccc23)C(=O)NCCCN2CCOCC2)cc(OC)c1OC returned GDH-TPI counter-1 28, Mtb FBA inh -3, Mtb bLac sens -5, Rv3671c protease 5, UGM FP inh 2 and RecA splice inh 4.
`COc1ccc(NCc2cc(=O)oc3cc(NC(C)=O)ccc23)cc1` gave GDH-TPI counter-1 16, Mtb FBA inh 73*, Mtb bLac sens 5, Rv3671c protease 1, UGM FP inh 0, RecA splice inh 2, Mtb FBA inh conf 121* and GDH-TPI counter-2 88*.
Screening COC(=O)c1cccc(-c2ccc(/C=N/N3C(=O)C4C5C=CC(C6CC56)C4C3=O)o2)c1 (stereo not given) returned GDH-TPI counter-1 8, Mtb FBA inh 0, Mtb bLac sens 31, Rv3671c protease -5, UGM FP inh 2 and RecA splice inh -1.
`Cc1cc(=O)oc2cc(OCC(=O)N3CCN(C(=O)c4ccco4)CC3)ccc12` gave GDH-TPI counter-1 -1, Mtb FBA inh 27*, Mtb bLac sens -6, Rv3671c protease 4, UGM FP inh -1, RecA splice inh 0, Mtb FBA inh conf 79* and GDH-TPI counter-2 68*.
Screening Cc1ccc(SCC(=O)OCC(=O)N(CCC#N)c2ccccc2)cc1 returned GDH-TPI counter-1 -6, Mtb FBA inh 0, Mtb bLac sens 1, Rv3671c protease -5 and UGM FP inh -1.
`CC[n+]1c(/C=C(\C)SC)sc2ccccc21` gave GDH-TPI counter-1 13, Mtb FBA inh 2, Mtb bLac sens 4, Rv3671c protease -7, UGM FP inh -1 and RecA splice inh 11.
`Cc1cc(OC(C)C(=O)NCc2ccncc2)c2c3c(c(=O)oc2c1)CCC3` (stereo not given) gave GDH-TPI counter-1 9, Mtb FBA inh 64*, Mtb bLac sens 0, Rv3671c protease -4, UGM FP inh 2, RecA splice inh 0, Mtb FBA inh conf 133* and GDH-TPI counter-2 93*.
`Cc1onc(-c2ccccc2)c1C(=O)Nc1nnc(-c2ccncc2)s1` gave GDH-TPI counter-1 57*, Mtb FBA inh 46*, Mtb bLac sens 96, Rv3671c protease 4, UGM FP inh 1, RecA splice inh -1, Mtb FBA inh conf 67* and GDH-TPI counter-2 55*.
Screening COc1cccc(-c2c(NC(C)=O)n(C)c3ccccc3c2=O)c1 returned GDH-TPI counter-1 11, Mtb FBA inh 3, Mtb bLac sens 3, Rv3671c protease 6, UGM FP inh -3 and RecA splice inh 2.
For CN1CCSc2ccc(C(=O)Nc3ccc(Cl)cc3)cc21 the results were GDH-TPI counter-1 13, Mtb FBA inh 33*, Mtb bLac sens 1, Rv3671c protease -8, UGM FP inh 4, RecA splice inh -2, Mtb FBA inh conf 13 and GDH-TPI counter-2 3.
Screening COc1cccc(-c2cc3nc(-c4ccccc4)cc(N4CCCC(O)C4)n3n2)c1 (stereo not given) returned GDH-TPI counter-1 9, Mtb FBA inh 102*, Mtb bLac sens 98, Rv3671c protease -26, UGM FP inh 0, RecA splice inh 9, Mtb FBA inh conf 199* and GDH-TPI counter-2 141*.
Screening Cc1ccc(NC(=O)CN2CCN(C)CC2)cc1Br returned GDH-TPI counter-1 -6, Mtb FBA inh -6 and RecA splice inh 4.
COc1ccc2cc(C(N)=O)c(=Nc3ccc(C)cc3)oc2c1 was read as GDH-TPI counter-1 1, Mtb FBA inh 35*, Mtb bLac sens -14, Rv3671c protease -5, UGM FP inh 0, RecA splice inh -1 and GDH-TPI counter-2 active.
`CCS(=O)(=O)Nc1c(C(=O)OC)[nH]c2ccccc12` gave GDH-TPI counter-1 10, Mtb FBA inh 4, Mtb bLac sens 14, Rv3671c protease 0, UGM FP inh -3 and RecA splice inh 0.
For Cc1cnc(NC(=O)Nc2ccccc2)c(C)n1 the results were GDH-TPI counter-1 9, Mtb FBA inh 59*, Mtb bLac sens -2, Rv3671c protease 2, UGM FP inh 0, RecA splice inh -1, Mtb FBA inh conf -5 and GDH-TPI counter-2 -3.
Screening O=c1cc(-c2cccs2)oc2ccc(Cl)cc12 returned GDH-TPI counter-1 38*, Mtb FBA inh 38*, Mtb bLac sens 28, Rv3671c protease -11, UGM FP inh 5, RecA splice inh 8, Mtb FBA inh conf 156* and GDH-TPI counter-2 120*.
